Test results: PubChem BioAssay AID651820 (National Center for Advancing Translational Sciences (NCATS), 2012)
Several values for one entry are separate records, joined by “and”; a condition that tells them apart may be missing. Identical values can stand only once. Screen size: about 340,000 compounds; about 12,000 (3.5%) were called active. Roughly 18% stayed inconclusive and do not appear here. Calls follow the shape of the dose curve; as a rule, active = well fitted inhibition curve with a large enough effect; inconclusive = small, poorly fitted or top-dose-only effect, or another doubt; inactive = no such curve, though single readings can be large or run the other way. The full list was thinned out, with actives kept by preference. The source holds several records for some structures; these can differ, active in one and inactive in another.

assay: qHTS Assay for Inhibitors of Hepatitis C Virus (HCV); details: Huh7.5.1 HCVcc-Cre infection, luciferase reporter, 44 h; series mostly up to 41.8 µM; activity change, negative = inhibition: at the top concentration
Summary of the method: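 Cells (1,000/well) were plated 4 h before compound, then infected with HCVcc-Cre virus (~0.5 moi). After 44 h further culture, infection was read as luciferase luminescence following a 15 min substrate incubation at room temperature.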
% is scaled to controls: 0 for no effect and ±100 for the full control effect; potency is read from the fitted curve at half-maximal effect.

Row | SMILES | activity change, negative = inhibition | Potency
1 | Clc1ccc(N/N=C/c2cccs2)nn1 | 0.874% (inactive) | 
2 | COc1cc(/C=N/O)cc(Br)c1OS(=O)(=O)c1ccc(C)cc1 | -28.6% (inactive) | 
3 | Cc1nn(C)c(Oc2ccc(Cl)cc2)c1C=O | -11.1% (inactive) | 
4 | CCOc1ncccc1C(=O)OCC(=O)c1c[nH]c2ccccc12 | -3.08% (inactive) | 
5 | Cc1ccccc1CSCCNC(=O)c1ccc(N(C)S(=O)(=O)c2ccccc2)cc1 |  | 10 µM (active)
6 | CC(C)c1ccc2c(c1)c(SC(C)(C)C)c(CC(C)(C)C(=O)O)n2Cc1ccc(Cl)cc1 |  | 10 µM (active)
7 | O=c1[nH]c(=S)[nH]c(O)c1/C=C1\C=Nc2ccccc21 | 23.1% (inactive) | 
8 | Cn1c(CNC(=O)c2ccco2)nnc1SCC(=O)N1CCN(c2ccccc2)CC1 | 19.3% (inactive) | 
9 | O=C(O)c1ccc(Cn2c(=S)[nH]c3cc(Cl)ccc3c2=O)cc1 | 5.79% (inactive) | 
10 | C=C(C)COc1ccc(-c2nc(N)ncc2-c2ccccc2OC)c(O)c1 |  | 10 µM (active)
11 | CCOc1ccc(-c2nnc3ccc(SC)nn23)cc1 | -21.9% (inactive) | 
12 | CCOc1ccc(-n2c(O)c(/C=N/Nc3nnc(C)c(=O)[nH]3)c3ccccc3c2=O)cc1 | 13.9% (inactive) | 
13 | CC(Cc1ccccc1)C(=O)N(C)Cc1ccccc1 (stereo not given) | -10.3% (inactive) | 
14 | O=C(c1cc2nc(-c3ccccc3)cc(-c3ccccc3)n2n1)N1CCC2(CC1)OCCO2 |  | 10 µM (active)
15 | COc1ccc(CCNc2nc(C)cc(C)n2)cc1OC | -14.5% (inactive) | 
16 | CCOC(=O)C[C@H]1c2ccc(C(F)(F)F)cc2S(=O)(=O)N1c1ccccc1 | -10.1% (inactive) | 
17 | Cn1c(N)cc(=O)n(C)c1=S | 12% (inactive) | 
18 | COc1ccc(-c2cc(C(=O)N3CCN(c4ccc(F)cc4)CC3)no2)cc1 |  | 22.4 µM (active)
19 | COc1cccc(NC(=O)C(=O)c2cn(CC(=O)N3CCOCC3)c3ccccc23)c1 |  | 11.2 µM (active)
20 | CSCc1cc(N(C)C)nc(SCc2ccc(Cl)cc2Cl)n1 |  | 8.91 µM (active)
21 | O=C(CSc1nc2[nH]ncc2c(=O)[nH]1)Nc1ccc(F)cc1 | 1.89% (inactive) | 
22 | Cc1cc(Oc2ccc(Cl)cc2)nc(SCC(=O)c2ccccc2)n1 | -9.04% (inactive) | 

Row | SMILES | activity change, negative = inhibition | Potency
23 | O=C(NOCc1ccccc1)c1cccc([N+](=O)[O-])c1 | 3.65% (inactive) | 
24 | COc1ccccc1N1CCN(C(=O)C2Cc3ccccc3CN2C(=O)c2ccco2)CC1 (stereo not given) | 24% (inactive) | 
25 | CC(OC(=O)c1c(F)cccc1F)C(=O)NCCC1=CCCCC1 (stereo not given) | 4.45% (inactive) | 
26 | COc1cc(OC)c(OC)cc1/C=N/Nc1ncnc2c1[nH]c1ccc(C)cc12 | 48.4% (inactive) | 
27 | COc1cc(C(=O)Nn2c(CC(C)C)nc3ccccc3c2=O)cc(OC)c1OC | -5.06% (inactive) | 
28 | Fc1ccc(/C=N/Nc2nc(-c3cccnc3)nc3ccccc23)cc1 | -28.7% (inactive) | 
29 | Cn1cccc1C(=O)OCC(=O)NCCc1ccccc1 | 14% (inactive) | 
30 | COc1ccc(NS(=O)(=O)c2ccc(C(=O)Nc3c(C)n(C)n(-c4ccccc4)c3=O)cc2)cc1 | 23.2% (inactive) | 
31 | COc1ccc(CNc2nc3c(c(=O)[nH]c(=O)n3C)n2Cc2ccccc2)cc1 | -2.18% (inactive) | 
32 | Cc1ccc(S(=O)(=O)N(C)c2ccc(OCC(=O)OCc3ccc(C#N)cc3)cc2)cc1 | 25.2% (inactive) | 
33 | O=C(c1cc(-c2ccc(Cl)cc2)on1)N1CCN(c2ccccc2)CC1 | 14.7% (inactive) | 
34 | COC(=O)[C@]1(Cc2ccccc2)N[C@H](CN(C)S(=O)(=O)c2ccc(F)cc2)[C@@H]2C(=O)N(Cc3ccccc3)C(=O)[C@@H]21 | -26.9% (inactive) | 
35 | COc1ccc(OCCCC(=O)OC(C)C(=O)Nc2ccccc2[N+](=O)[O-])cc1 (stereo not given) | 0.431% (inactive) | 
36 | CCCCn1c(SCC(=O)N2CCCC2=O)nc2cc(S(N)(=O)=O)ccc21 | 14.2% (inactive) | 
37 | COc1ccc2nc(Nc3nc(-c4ccncc4)cs3)sc2c1 | -22% (inactive) | 
38 | COc1ccc(/C=C2\SC(=S)N(CCCC(=O)NC3CCCC3)C2=O)cc1OC | -0.548% (inactive) | 
39 | Cc1oc2c(F)c(F)c(F)c(F)c2c1S(=O)(=O)Nc1cccc(C(F)(F)F)c1 |  | 4.47 µM (active)
40 | COc1ccc2c(c1)C(=O)Nc1cc(Cl)ccc1N2 | -25.5% (inactive) | 
41 | C[C@]12C=CC(=O)C=C1CC[C@@H]1[C@@H]2C(=O)C[C@@]2(C)[C@H]1CC[C@]2(O)C(=O)CO |  | inactive and 2.82 µM (active)
42 | CCOc1cccc(/C=C/c2ccc3ccccc3n2)c1OC(C)=O |  | 11.2 µM (active)
43 | CC(=O)OCC(=O)C1(O)CCC2C3CC(C)C4=CC(=O)CCC4(C)C3C(O)CC21C (stereo not given) | 7.93% (inactive) | 
44 | COc1cccc(Oc2ccc(N)cc2)c1 | -21.4% (inactive) | 

Row | SMILES | activity change, negative = inhibition | Potency
45 | COCCN(CCOC)S(=O)(=O)NC[C@H]1O[C@@H](n2cnc3c(N)ncnc32)[C@H](O)[C@@H]1O | 52.6% (inactive) | 
46 | C[C@H](NC(=O)c1[nH]cnc1C(=O)Nc1nccs1)c1ccccc1 | 7.12% (inactive) | 
47 | C[C@H](NC(=O)c1ccccc1Cl)C(=O)OCC(=O)N1CCN(c2ccccc2)CC1 | 12.9% (inactive) | 
48 | CCC(O)CNc1nc(-n2nc(C)cc2C)nc2sc3c(c12)CC(C)(C)OC3 (stereo not given) | -11% (inactive) | 
49 | Cc1ccccc1N1CCN(C(=O)c2cccnc2)CC1 | 1.85% (inactive) | 
50 | COc1cccc(CCNC(=O)COc2cccc3c2OC(C)(C)C3)c1 | -22% (inactive) | 
51 | CNC[C@@H]1Oc2c(NS(C)(=O)=O)cccc2C(=O)N([C@@H](C)CO)C[C@H]1C | 12.2% (inactive) | 
52 | CC(C)Sc1nc(N)nc2c1ncn2C1OC(CO)C(O)C1O (stereo not given) | 5.19% (inactive) | 
53 | CC1(C)Cc2cccc(OCC(=O)N3CCN(c4ccc([N+](=O)[O-])cc4)CC3)c2O1 |  | 10 µM (active)
54 | Cc1nc2ccccc2c2oc(C(=O)NCCCN3CCC(C)CC3)cc12 | -20.7% (inactive) | 
55 | COc1cc(NC(=O)C2=CC(c3ccco3)=NS(=O)(=O)N2C)cc(OC)c1OC | 4.73% (inactive) | 
56 | CCCOc1ccc(C(=O)CCC(=O)OC(C)C(=O)Nc2ccc(NC(C)=O)cc2)cc1 (stereo not given) | 26.7% (inactive) | 
57 | CN(C)S(=O)(=O)c1cccc(NC(=O)Cc2ccsc2)c1 | -5.68% (inactive) | 
58 | CCOc1cc(C(=S)N2CCOCC2)ccc1O | 2.27% (inactive) | 
59 | O=C1/C(=C/c2ccc(F)cc2)SC(=S)N1CCCC(=O)N1CCCCC1CCO (stereo not given) |  | 11.2 µM (active)
60 | COC(=O)[C@]1(C)CCC[C@@]2(C)C3CC[C@]4(OC(C)=O)C[C@@]3(CCC21)CC4=NO (stereo not given in full) | 0.298% (inactive) | 
61 | CCOC(=O)[C@@H]1[C@H]2COc3ccc(Br)cc3[C@H]2N2C(=O)N(c3ccc(C)cc3)C(=O)[C@@]12C | 4.27% (inactive) | 
62 | CCOC(=O)c1cc2c(=O)n3ccccc3nc2n(CC(C)C)c1=NC(=O)c1c(-c2c(F)cccc2Cl)noc1C |  | 10 µM (active)
63 | N[C@@H](Cc1ccccc1)C(=O)N1CCOCC1 | 1.81% (inactive) | 
64 | Brc1ccccc1/C=N/Nc1nc2ccccc2o1 | -26.3% (inactive) | 
65 | O=C(CCCCCn1c(=S)[nH]c2cc3c(cc2c1=O)OCO3)N1CCN(c2ccc(F)cc2)CC1 | -11.6% (inactive) | 
